In all, about 310,000 compounds went through this assay and about 1,200 (0.39%) were called active. The list is a sample of the results. Entries with a potency or affinity are not part of this list. A number with no mark means an inactive call. How the calls were made is not given here.

For the assay, the target named is Large T antigen (Simian virus 40) (UniProt P03070). In words: TAg ATPase/helicase activity blockers – biochemical (AID 1903). The note with it: SV40 large T antigen ATPase/helicase inhibition assay; at 20 µM; active compounds read high.
Large T antigen (Simian virus 40), sequence (P03070 whole entry, looked up): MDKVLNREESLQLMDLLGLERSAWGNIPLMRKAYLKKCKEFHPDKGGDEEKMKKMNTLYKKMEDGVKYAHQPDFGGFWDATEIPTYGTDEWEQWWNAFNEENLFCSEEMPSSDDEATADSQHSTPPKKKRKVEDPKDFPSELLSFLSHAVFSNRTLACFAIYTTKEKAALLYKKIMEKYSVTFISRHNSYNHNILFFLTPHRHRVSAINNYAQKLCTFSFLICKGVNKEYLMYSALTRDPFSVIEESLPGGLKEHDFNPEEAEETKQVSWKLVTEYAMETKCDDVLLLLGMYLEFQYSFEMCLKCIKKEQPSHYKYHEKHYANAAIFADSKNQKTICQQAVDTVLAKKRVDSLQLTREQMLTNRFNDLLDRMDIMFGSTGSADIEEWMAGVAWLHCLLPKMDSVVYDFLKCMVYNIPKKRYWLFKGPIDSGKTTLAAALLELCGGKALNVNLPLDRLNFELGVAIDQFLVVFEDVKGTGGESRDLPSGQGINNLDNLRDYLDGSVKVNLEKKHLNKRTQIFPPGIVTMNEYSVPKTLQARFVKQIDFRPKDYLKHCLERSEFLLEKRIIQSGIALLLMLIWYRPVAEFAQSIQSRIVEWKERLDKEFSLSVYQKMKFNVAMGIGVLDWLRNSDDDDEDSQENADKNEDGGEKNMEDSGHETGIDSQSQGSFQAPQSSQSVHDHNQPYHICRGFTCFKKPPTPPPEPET
A word on the inhibition: it is the drop in the measured response relative to a control, in per cent. With `CC(=O)Nc1ccc(NC(=O)CCOc2ccccc2C)cc1`, the inhibition is 9.91%. Turning to `O=C(NCCc1nnc2ccc(N3CCCCCC3)nn12)c1ccccc1F`, the inhibition is 10%.

Take `COc1ccc(C(=O)NCC(C)(C)CNC(=O)c2ccc(OC)cc2)cc1`: the inhibition is 11.7%. The result for `CCN(CC)c1ccc(CN(C(=O)c2ccco2)C2CCS(=O)(=O)C2)cc1` (stereo unspecified) reads 21.8%; that for `COC(=O)C1=C(C(=O)OC)[C@@H]2N(C)c3ccc(OC)cc3[C@@]23C[C@@H](C(=O)OC)N(S(=O)(=O)c2ccc([N+](=O)[O-])cc2)C3=N1`, 1.76%. The result for `CCOC(=O)C1=NN(c2ccc(C)cc2)CC1C(=O)OC` (stereo unspecified) reads 7.97%. Take `CCOc1cc(C(=O)N[C@@H](C)C(=O)N2CCC3(CC2)NCCc2[nH]cnc23)cc(OCC)c1OCC`: the inhibition was 4.98%. `S=C(NCCN1CCOCC1)N/N=C/c1ccccc1`: the inhibition is 2.2%. The result for `COCCCNC(=S)N/N=C/c1ccccc1O` reads 12.5%; that for `COc1cc(/C=N/NC(=S)NCCN2CCOCC2)cc(OC)c1OC`, 12.4%. The figure for `Oc1cccc(/C=N/NC(=S)NCCN2CCOCC2)c1O` is 50.5%; for `COc1ccc(CNC(=S)N/N=C/c2ccc(OC)c(OC)c2)cc1` it is 4.58%; for `COCCCNC(=S)N/N=C/c1ccc(O)cc1` it is 46.2%. The figure for `CCOc1ccc(CNC(=S)N/N=C/c2ccc(OC)c(OC)c2)cc1` is 9.25%. For the molecule `COc1cc(/C=N/NC(=S)NCCN2CCOCC2)cc(OC)c1O`, the inhibition is 30.1%. The figure for `CC(=O)c1cccc(NC(=S)NC(=O)c2ccccc2Br)c1` is 4.36%; for `COCCn1c(-c2ccc(Br)cc2)csc1=Nc1cccnc1` it is 8.06%. The result for `O=C(CN1CCN(C(=O)c2ccco2)CC1)Nc1ccc(Cl)c(S(=O)(=O)N2CCOCC2)c1` reads 0.58%; that for `O=C(Nn1cnnc1)C(Sc1ccccc1)c1ccccc1` (stereo unspecified), 1.32%; that for `O=C(NCCF)[C@H]1C[C@@H]1[C@H](NP(=O)(c1ccccc1)c1ccccc1)c1ccccc1`, 3.51%. On to `COc1ccc2oc(C(=O)OCC(=O)Nc3ccc(N4CCOCC4)cc3)c(C)c2c1`, for which the inhibition was 14%. The result for `CC(C)CCn1c(CN2CC(C)OC(C)C2)nc2c1c(=O)n(C)c(=O)n2C` (stereo unspecified) reads 4.84%; that for `CC(C)Oc1ccc(Br)cc1/C=N\NC(N)=S`, 16%; that for `CC(C)NC(=O)c1nn2c(C(F)(F)F)cc(-c3ccco3)nc2c1Cl`, 10.7%.

For `Cn1c(=O)n(-c2cccc(Cl)c2)c(=O)n1C`, the inhibition is 10.7%. For `Cc1nn(-c2cccc(Cl)c2)nc1C(=O)O`, the inhibition was 6.68%.

As to `O=C1Nc2cc(Cl)ccc2Nc2cscc21`, the inhibition is 14.2%. The result for `CCOc1cc(C(C(=O)NCC2CCCO2)N(C(=O)Cn2nnc3ccccc32)c2ccccc2C)ccc1O` (stereo unspecified) reads 9.12%; that for `O=C(Nc1ccc(C(=O)O)cc1)/C(=C\c1ccco1)NC(=O)c1ccccc1`, 7.81%. In the case of `CC(=O)Nc1ccc(NC(=O)/C(=C/c2ccco2)NC(=O)c2ccccc2)cc1`, the inhibition is 14.8%. On to `Cc1ccc(NC(=O)/C(=C/c2ccncc2)NC(=O)c2ccccc2)cc1`, for which the inhibition was 13.5%.

For the molecule `O=C(Nc1ccccc1)/C(=C\c1cccs1)NC(=O)c1ccccc1`, the inhibition is 10.4%.

Take `Cc1ccc(NC(=O)/C(=C\c2cccs2)NC(=O)c2ccccc2)cc1`: the inhibition is 3%. The figure for `O=C(Nc1ccccc1)/C(=C\c1ccncc1)NC(=O)c1ccccc1` is 5.96%; for `COc1cc(CN2CCCC(C(=O)Nc3ccccc3Oc3cccnc3)C2)ccc1F` (stereo unspecified) it is 7.89%. As for `CCOC(=O)c1[nH]c2c(c1-c1ccccc1)C(=O)CC(c1ccc(OCC)cc1)C2` (stereo unspecified), the inhibition was -10.4%. Regarding `C=CCOc1ccc(CNCc2cccnc2)cc1`, the inhibition is 2.27%. As to `Cn1c(N2CCN(C(c3ccccc3)c3ccccc3)CC2)nc2ccccc21`, the inhibition is 0.51%.

Regarding `Cc1cc2nc3c(c(C(F)(F)F)n2n1)CCCC3`, the inhibition is 3.17%. With `COc1ccc(/C=C2\CCc3c2nc2ccccc2c3C(=O)O)cc1OC`, the inhibition was 6.95%. As for `COc1cc(/C=C2\CCCc3c2nc2ccccc2c3C(=O)O)cc(OC)c1O`, the inhibition was 30.3%. The figure for `COc1cccc(N2CC(NS(=O)(=O)c3ccc4ccccc4c3)CC2=O)c1` (stereo unspecified) is 11%; for `Nc1ccccc1SSc1ccccc1N` it is 22.8%; for `Cc1ccc(O)c(Sc2cc(C)ccc2O)c1` it is 5.68%. For `O=S(=O)(c1ccc(-c2cnc(C3CC3)o2)cc1)N1CCN(c2ccccc2)CC1`, the inhibition was 7.98%. The result for `O/N=C1\CCCc2ccc(Cl)cc21` reads 3.89%; that for `Cc1cc(C)n(CCc2nc(-c3cccs3)cs2)n1`, 0.46%; that for `Cc1cc(C)n(CCc2nc(-c3ccc(C)o3)cs2)n1`, 28.1%. Regarding `CC(O)c1nc2cc([N+](=O)[O-])ccc2n1Cc1ccccc1` (stereo unspecified), the inhibition is 7.32%. Turning to `O=C(/C=C/c1cccc(Cl)c1)NCc1cccs1`, the inhibition was -0.755%.

On to `COc1ccc(NC(=O)COc2ccc(C)c(C)c2)cc1S(=O)(=O)N1CCCCC1`, for which the inhibition was 5.04%. For the molecule `Cc1cccc(OCCn2ccnc2)c1C`, the inhibition was 12.1%. The result for `CC(C)Cn1c(=O)c(C(=O)NCc2ccc3c(c2)OCO3)c(O)c2ccccc21` reads -14.6%; that for `CCOC(=O)C1(C)C=C(Nc2ccc(C)cc2)C(=O)N1c1ccc(C)cc1` (stereo unspecified), 12.1%; that for `CCOC(=O)C1(C)C=C(Nc2ccc(NC(C)=O)cc2)C(=O)N1c1ccc(NC(C)=O)cc1` (stereo unspecified), 6.98%. The result for `COc1ccc(C)c2sc(=NC(=O)c3cccc(N4C(=O)CCC4=O)c3)n(C)c12` reads 14.4%; that for `COC(=O)c1c(C(=O)OC)c2ccccn2c1C(=O)c1ccccc1`, 10.4%. The result for `Cc1ccc(-c2nc(C=Nc3ccc(O)cc3)c(O)o2)cc1` reads 23.6%. On to `Cc1ccc(N=C(N)N=C(N)N)cc1`, for which the inhibition was 6.91%.

`O=C1CC(NS(=O)(=O)c2cc(F)ccc2F)CN1c1cccc(F)c1` (stereo unspecified): the inhibition was 4.86%. On to `CCc1ccc[n+](-c2nc3ccccc3nc2C(=C=[N-])C#N)c1`, for which the inhibition is 11.3%.

For the origin of these results see PubChem BioAssay AID1903 (Southern Research Specialized Biocontainment Screening …, 2009).
